The results in this text go back to the supplement of paper PMC11417369.

± gives the standard deviation of the averaged measurements. Over roughly 25,000 sequences, “ln(normalized median fluorescence intensity)” has its median near 10; the highest 2% begin near 12. This excerpt belongs to a sample that is enriched for the highest values.

The assay has as its system PfAP2-G AP2 domain (GST-tagged). In words: gcPBM binding intensity (ln(normalized median fluorescence intensity)); higher = stronger DNA binding. Put shortly: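 Binding intensity is the highest Masliner-normalised natural-log median intensity over replicate spots in either probe orientation. To obtain it, GST-tagged P. falciparum DNA-binding domains made in E. coli were incubated for 1 h on an Agilent 4 × 180k array of primer-extended double-stranded 36-bp intergenic genomic probes plus negative controls. Detection used Alexa488 anti-GST antibody with scanning at 488 nm.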
Turning to “CAAAAATAAATATAAACACACAATAAATAAATAAAT [CACACA_site891]”, the “gcPBM binding intensity (ln)” value came out at 9.74 ± 0.057.
For “TTAACCACTAAAAGTACACACATATATACATATATA [CACACA_site3912]”, the “gcPBM binding intensity (ln)” value was found to be 11.4 ± 0.92.
Regarding “ATGGTAGTGATTAAAAGTACACGTAATTGTAAAAAT [XGTACX_site387]”, the “gcPBM binding intensity (ln)” value came to 11.7 ± 0.79.
For the sequence “TTTTAAAGTTGTGAGCTTCATTTTTATTTATATGTA [CACACA_negctrl_site1505]”, the “gcPBM binding intensity (ln)” value came out at 9.87 ± 0.057.
As for “AAATAATTTATAAATAAATACATTGTTACTTTTTCT [GTGCAC_negctrl_site639]”, the figure is 9.62 ± 0.29; as for “TTTTTTTTTTTTTTTGCATGCAGGTTTTTACCCCTT [TGCATGCA_site381]”, 9.84 ± 0.51.
In the case of “ATCATATGTATGGTGGTGCATTATGCATGAATTTTA [GTGCAC_site9798]”, the “gcPBM binding intensity (ln)” value was 10.1 ± 0.18.
Consider “TATTCGTGCAATAGTAGTACACTTAAAAATTATTCA [XGTACX_site269]”, for which the “gcPBM binding intensity (ln)” value was 11.6 ± 1.1.
As for “TTCCAAAATTGCACATGTACAAAATTCTCCAATATG [XGTACX_site3419]”, the figure is 10.9 ± 0.62.
With “TAATGCATTTTCGCATGTACATATTTCTCTTTATAT [XGTACX_site8915]”, the “gcPBM binding intensity (ln)” value worked out at 11.1 ± 0.71.
As for “TTATATTTTTTTGAGTGTACTTTTTGTGTAAAATTC [XGTACX_site2155]”, the figure is 11.5 ± 0.84; as for “TTCGACGAGAGCAAGTGTACTCTTGAATAATTTATA [XGTACX_site7613]”, 11.3 ± 0.9; as for “TTGTTATATTACAGTAGTACATTTAAAATCTACTAC [XGTACX_site2620]”, 11.4 ± 0.93.
For GAGGTCTTTTTTAATGTGCACATATATATATATATA, the “gcPBM binding intensity (ln)” value was determined as 10.7 ± 0.51.
On to “ATAAAATAATCTTATGCACACCAAAAATTTATATAA [CACACA_site8332]”, for which the “gcPBM binding intensity (ln)” value turned out to be 10.2 ± 0.12.
As to “TCTATTAATTAATATACACACATTAGATATAAATAT [CACACA_site7241]”, the “gcPBM binding intensity (ln)” value was 9.945 ± 0.092.
Turning to “TAATAATAAAAAATACGTACATATTATTTATATATG [XGTACX_site853]”, the “gcPBM binding intensity (ln)” value was 11.4 ± 0.76.
For “ACTTCAAAAATAAACTGTACGTAAAAAAAAAAAAAA [XGTACX_site795]”, the “gcPBM binding intensity (ln)” value stood at 11.5 ± 1.
“TATATATATATAATGTGTACATACTAAATAGAGGAC [XGTACX_site4153]”: the “gcPBM binding intensity (ln)” value was 11.7 ± 1.1.
Regarding “GTATTATATTTCAACTGTACGTAAAACTATTAAAAT [XGTACX_site3679]”, the “gcPBM binding intensity (ln)” value turned out to be 11.7 ± 1.1.
For “GTAATATTATATAGTTGTACTTTTTTTTTATTATAT [XGTACX_site483]”, the “gcPBM binding intensity (ln)” value was 11.5 ± 1.
In the case of “ATATATATAAATATATGTACTAATATATACATATAT [XGTACX_site2289]”, the “gcPBM binding intensity (ln)” value was found to be 11 ± 0.69.
As for “TCAATATAAATTAGTTGTACAGTTTTTTTTAATTAT [XGTACX_site6358]”, the figure is 11.5 ± 0.92; as for “ACGTAATAAAATAGTTGTACAACTTTTTATAATATA [XGTACX_site4393]”, 11.8 ± 1.1.
Take “TGTATTATTAATATTTGTACGTAATAATAAAAACAT [XGTACX_site3716]”: the “gcPBM binding intensity (ln)” value is 11.5 ± 1.
As for “TATTTTTATAAAAACTGTACATAATAAATAAAAATA [XGTACX_site4743]”, the figure is 11.1 ± 0.62; as for “TTCAATATACATATGTGTACTAAAATAAATAGAAAA [XGTACX_site5708]”, 11.3 ± 0.83; as for “AACTGTAATTTTATACGTACATAAATAATATTATAT [XGTACX_site4277]”, 11.7 ± 0.93.
As for “ATAATAAGAAAAAAAAAAAAAAAAAAAAAAAAAAAA [TGCATGCA_negctrl_site377]”, the figure is 9.59 ± 0.58; as for “TTATTGTACTTGCTCGCATGCAATAAAAATATATTA [TGCATGCA_site580]”, 11.2 ± 1.1.
As for “ATAAATTTTTAAACAGCACACATAAATATAATATAT [CACACA_site8691]”, the “gcPBM binding intensity (ln)” value was determined as 10.06 ± 0.064.
In the case of “TTATAATTTTTCTATTGTACATTTAATAATATATAT [XGTACX_site7326]”, the “gcPBM binding intensity (ln)” value came to 10.9 ± 0.47.
For “TACTACACACATTCATGTACTTGATAAATTAATGAT [XGTACX_site6444]”, the “gcPBM binding intensity (ln)” value stood at 10.9 ± 0.47.
On to “TAGTATTATTTTTTTTGTACATATAAATGTAAAATA [XGTACX_site5282]”, for which the “gcPBM binding intensity (ln)” value came to 11 ± 0.71.
In the case of “TAGTATAATATGAACACACACACACGCACAAAAAAA [CACACA_site7035]”, the “gcPBM binding intensity (ln)” value is 10.4 ± 0.2.
Consider “TAAAGTTATGCAATAACACACATATACAATACATAT [CACACA_site6698]”, for which the “gcPBM binding intensity (ln)” value was 9.98 ± 0.057.
Consider “TTTTGTTACGGCAAGGAAGTTAAGCATAAATGAATG [GTGCAC_negctrl_site173]”, for which the “gcPBM binding intensity (ln)” value stood at 10.1 ± 0.16.
As for “TATAAGCTAAGTTGTTGTACAAAAAGGAAAAGTATA [XGTACX_site3741]”, the “gcPBM binding intensity (ln)” value is 11.1 ± 0.59.
As to “TAATATTTATAAAATAGTACACAGAAAAAGCATTTT [XGTACX_site8948]”, the “gcPBM binding intensity (ln)” value turned out to be 11.4 ± 0.88.
In the case of “TATAAAATATATATCTGTACGTATTTTATTTTTTAT [XGTACX_site6257]”, the “gcPBM binding intensity (ln)” value was found to be 11.4 ± 0.88.
As to “ATGTTCTTTAAAACCACACACCCCCCAACCCCCCTC [CACACA_site2373]”, the “gcPBM binding intensity (ln)” value was 11.7 ± 1.
On to “TAAAAATAATATATTTGTACATATGTGTATACATAA [XGTACX_site741]”, for which the “gcPBM binding intensity (ln)” value worked out at 10.7 ± 0.38.
Consider “AATAATAAATTATGGTGTACGCATTTGTATATATAC [XGTACX_site5417]”, for which the “gcPBM binding intensity (ln)” value was 11.7 ± 0.98.
On to “AATATCTAAAATGTGTGTACATAATATTTTTAATAT [XGTACX_site3831]”, for which the “gcPBM binding intensity (ln)” value was 11.7 ± 1.1.
Take “TTAAAAATGTTGGAAAGTACATATTTTTTAAAAGTA [XGTACX_site802]”: the “gcPBM binding intensity (ln)” value was 11.1 ± 0.61.
For the sequence “TAAGTTATATGTACTACACACGTACACAAAATAAGA [CACACA_site9237]”, the “gcPBM binding intensity (ln)” value worked out at 11.8 ± 1.
For “AAAAAAGGTAAAAAAAGTACAAAAAAAAAATTAAAA [XGTACX_site6993]” the value was 11.3 ± 0.88.
